Experimental data published in the supplement of paper PMC11732987, “Enantioselective OTUD7B fragment discovery through chemoproteomics screening and high-throughput optimisation” (Communications Chemistry, 2025).

Experiments:
Assay in all cases: log2 ratio of Biotin-Ahx-Ub-VS probe labelling (fragment/DMSO); higher = less target engagement (more negative = stronger competition), active = hit call of the paper (q ≤ 0.05, log2 ratio ≤ -1)
Settings in all cases: compound concentration: 200 uM; treatment time: 3 h
[1] = target: T1, USP19 (UniProt O94966)
T1 sequence (whole entry): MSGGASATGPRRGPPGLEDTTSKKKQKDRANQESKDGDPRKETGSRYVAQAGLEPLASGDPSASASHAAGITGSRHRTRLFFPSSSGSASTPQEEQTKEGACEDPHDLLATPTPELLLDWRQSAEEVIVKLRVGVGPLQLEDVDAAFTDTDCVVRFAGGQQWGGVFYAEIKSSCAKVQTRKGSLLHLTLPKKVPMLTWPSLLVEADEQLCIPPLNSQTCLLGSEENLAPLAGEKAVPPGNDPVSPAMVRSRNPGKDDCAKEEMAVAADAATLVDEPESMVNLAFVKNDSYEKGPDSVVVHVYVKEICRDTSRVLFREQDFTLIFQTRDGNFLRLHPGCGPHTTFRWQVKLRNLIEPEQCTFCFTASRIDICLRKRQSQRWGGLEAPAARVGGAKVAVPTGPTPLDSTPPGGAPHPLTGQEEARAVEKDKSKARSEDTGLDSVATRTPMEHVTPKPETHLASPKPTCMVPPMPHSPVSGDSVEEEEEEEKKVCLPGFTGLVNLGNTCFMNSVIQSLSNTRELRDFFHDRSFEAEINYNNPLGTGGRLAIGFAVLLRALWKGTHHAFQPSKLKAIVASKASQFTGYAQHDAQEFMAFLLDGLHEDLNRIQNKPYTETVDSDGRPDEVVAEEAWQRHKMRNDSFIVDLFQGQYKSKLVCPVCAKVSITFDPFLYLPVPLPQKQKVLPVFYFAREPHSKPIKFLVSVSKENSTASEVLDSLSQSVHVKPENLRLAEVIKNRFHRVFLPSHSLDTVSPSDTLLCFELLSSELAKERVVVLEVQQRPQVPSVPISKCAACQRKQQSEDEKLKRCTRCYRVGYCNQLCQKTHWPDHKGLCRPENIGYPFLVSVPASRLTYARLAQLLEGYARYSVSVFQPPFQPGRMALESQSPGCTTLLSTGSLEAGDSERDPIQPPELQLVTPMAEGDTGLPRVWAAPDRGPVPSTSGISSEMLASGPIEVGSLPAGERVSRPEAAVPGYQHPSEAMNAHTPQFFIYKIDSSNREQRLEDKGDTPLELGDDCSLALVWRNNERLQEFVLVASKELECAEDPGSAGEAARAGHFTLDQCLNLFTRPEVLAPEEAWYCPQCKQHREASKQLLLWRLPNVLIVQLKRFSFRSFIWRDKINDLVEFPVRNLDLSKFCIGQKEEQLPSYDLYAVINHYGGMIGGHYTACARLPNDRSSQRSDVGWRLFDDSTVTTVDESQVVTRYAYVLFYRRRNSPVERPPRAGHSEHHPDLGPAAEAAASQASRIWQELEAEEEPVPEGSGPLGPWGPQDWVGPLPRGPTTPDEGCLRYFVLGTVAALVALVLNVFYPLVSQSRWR
Summary of the method: (§1)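 Triplicate samples of HEK293T lysate, 495 µg each, received fragment at 200 µM or vehicle for 3 h, followed by Biotin-Ahx-Ub-VS (0.5 µM final) for 1 h. After NeutrAvidin enrichment of labelled DUBs and LysC/trypsin digestion, peptides were run by diaPASEF LC-MS/MS. The values are average log2 fragment/vehicle ratios from global-median-normalised Spectronaut label-free quantities, tested by unpaired t-test on proteins having ≥2 unique peptides.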

[2] = target: T2, USP22 (UniProt Q9UPT9)
T2 sequence (whole entry): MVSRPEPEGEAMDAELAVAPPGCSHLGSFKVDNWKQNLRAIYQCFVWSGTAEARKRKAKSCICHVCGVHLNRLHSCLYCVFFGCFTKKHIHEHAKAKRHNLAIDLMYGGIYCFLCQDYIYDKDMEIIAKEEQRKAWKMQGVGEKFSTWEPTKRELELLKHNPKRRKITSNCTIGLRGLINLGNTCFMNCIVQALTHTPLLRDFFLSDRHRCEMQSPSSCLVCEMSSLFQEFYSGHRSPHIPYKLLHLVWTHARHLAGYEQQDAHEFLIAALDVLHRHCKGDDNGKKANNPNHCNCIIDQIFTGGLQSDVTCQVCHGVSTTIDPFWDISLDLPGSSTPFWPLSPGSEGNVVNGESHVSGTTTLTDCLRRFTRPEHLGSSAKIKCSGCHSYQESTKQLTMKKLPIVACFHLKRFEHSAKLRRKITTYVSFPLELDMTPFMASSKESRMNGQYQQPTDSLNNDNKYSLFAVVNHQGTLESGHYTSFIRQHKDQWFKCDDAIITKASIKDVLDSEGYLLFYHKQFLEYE
Summary of the method: as §1

[3] = target: USP24 (UniProt Q9UPU5)
Summary of the method: as §1

[4] = target: T3, USP25 (UniProt Q9UHP3)
T3 sequence (whole entry): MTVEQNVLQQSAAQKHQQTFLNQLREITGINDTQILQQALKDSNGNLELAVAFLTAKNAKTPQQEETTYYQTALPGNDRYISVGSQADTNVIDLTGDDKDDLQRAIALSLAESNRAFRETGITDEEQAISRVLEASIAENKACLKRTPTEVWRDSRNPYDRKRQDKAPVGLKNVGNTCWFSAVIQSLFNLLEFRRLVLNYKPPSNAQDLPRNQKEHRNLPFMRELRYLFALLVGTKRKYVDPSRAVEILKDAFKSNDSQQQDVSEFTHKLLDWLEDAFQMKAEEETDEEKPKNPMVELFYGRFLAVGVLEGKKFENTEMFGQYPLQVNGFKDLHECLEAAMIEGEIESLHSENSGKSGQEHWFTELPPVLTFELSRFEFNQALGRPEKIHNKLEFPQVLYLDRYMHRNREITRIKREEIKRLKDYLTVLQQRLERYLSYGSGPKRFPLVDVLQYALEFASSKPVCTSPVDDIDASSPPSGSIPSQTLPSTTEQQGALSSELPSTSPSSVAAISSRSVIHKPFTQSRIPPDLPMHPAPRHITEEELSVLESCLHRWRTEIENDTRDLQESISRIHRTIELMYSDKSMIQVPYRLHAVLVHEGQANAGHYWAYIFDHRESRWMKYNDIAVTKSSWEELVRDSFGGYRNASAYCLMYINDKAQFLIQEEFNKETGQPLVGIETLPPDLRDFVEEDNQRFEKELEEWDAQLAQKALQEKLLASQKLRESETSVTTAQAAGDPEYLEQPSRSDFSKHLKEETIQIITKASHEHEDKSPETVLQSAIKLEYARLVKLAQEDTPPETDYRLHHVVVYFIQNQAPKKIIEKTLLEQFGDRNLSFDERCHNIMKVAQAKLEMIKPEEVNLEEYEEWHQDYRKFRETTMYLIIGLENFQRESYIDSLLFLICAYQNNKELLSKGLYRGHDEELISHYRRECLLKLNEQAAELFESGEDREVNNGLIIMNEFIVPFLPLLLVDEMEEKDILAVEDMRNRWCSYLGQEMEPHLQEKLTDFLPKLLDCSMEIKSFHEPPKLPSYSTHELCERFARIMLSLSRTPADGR
Summary of the method: as §1

[5] = target: T4, USP28 (UniProt Q96RU2)
T4 sequence (whole entry): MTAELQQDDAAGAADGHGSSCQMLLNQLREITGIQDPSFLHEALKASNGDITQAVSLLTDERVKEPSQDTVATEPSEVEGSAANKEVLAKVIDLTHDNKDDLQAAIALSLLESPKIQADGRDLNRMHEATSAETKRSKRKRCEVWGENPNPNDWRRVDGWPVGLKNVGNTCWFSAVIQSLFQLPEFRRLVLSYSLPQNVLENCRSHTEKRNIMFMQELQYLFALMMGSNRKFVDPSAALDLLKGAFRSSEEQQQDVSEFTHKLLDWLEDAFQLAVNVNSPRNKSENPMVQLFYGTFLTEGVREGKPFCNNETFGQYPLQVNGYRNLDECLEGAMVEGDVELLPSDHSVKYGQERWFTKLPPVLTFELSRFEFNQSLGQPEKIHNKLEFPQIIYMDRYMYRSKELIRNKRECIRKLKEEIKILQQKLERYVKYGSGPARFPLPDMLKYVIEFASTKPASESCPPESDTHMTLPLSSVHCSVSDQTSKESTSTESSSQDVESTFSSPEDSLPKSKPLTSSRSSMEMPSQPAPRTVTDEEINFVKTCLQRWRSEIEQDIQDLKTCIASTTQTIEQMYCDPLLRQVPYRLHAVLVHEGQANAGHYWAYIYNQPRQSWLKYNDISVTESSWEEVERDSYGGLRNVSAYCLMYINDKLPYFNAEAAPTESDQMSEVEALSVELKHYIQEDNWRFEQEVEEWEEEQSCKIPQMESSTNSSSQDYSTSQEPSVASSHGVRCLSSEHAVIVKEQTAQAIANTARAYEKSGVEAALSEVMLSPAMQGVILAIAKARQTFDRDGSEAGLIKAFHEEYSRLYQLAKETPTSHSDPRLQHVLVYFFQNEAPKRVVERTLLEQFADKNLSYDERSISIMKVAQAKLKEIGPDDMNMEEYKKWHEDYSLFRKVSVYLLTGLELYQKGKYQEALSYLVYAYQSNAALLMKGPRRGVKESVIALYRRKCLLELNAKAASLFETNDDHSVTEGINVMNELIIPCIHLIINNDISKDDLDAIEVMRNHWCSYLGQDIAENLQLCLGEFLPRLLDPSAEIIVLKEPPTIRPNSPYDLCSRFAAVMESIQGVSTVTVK
Summary of the method: as §1

Measured: log2 ratio of Biotin-Ahx-Ub-VS probe labelling

Chain of USP24 (Q9UPU5 whole entry): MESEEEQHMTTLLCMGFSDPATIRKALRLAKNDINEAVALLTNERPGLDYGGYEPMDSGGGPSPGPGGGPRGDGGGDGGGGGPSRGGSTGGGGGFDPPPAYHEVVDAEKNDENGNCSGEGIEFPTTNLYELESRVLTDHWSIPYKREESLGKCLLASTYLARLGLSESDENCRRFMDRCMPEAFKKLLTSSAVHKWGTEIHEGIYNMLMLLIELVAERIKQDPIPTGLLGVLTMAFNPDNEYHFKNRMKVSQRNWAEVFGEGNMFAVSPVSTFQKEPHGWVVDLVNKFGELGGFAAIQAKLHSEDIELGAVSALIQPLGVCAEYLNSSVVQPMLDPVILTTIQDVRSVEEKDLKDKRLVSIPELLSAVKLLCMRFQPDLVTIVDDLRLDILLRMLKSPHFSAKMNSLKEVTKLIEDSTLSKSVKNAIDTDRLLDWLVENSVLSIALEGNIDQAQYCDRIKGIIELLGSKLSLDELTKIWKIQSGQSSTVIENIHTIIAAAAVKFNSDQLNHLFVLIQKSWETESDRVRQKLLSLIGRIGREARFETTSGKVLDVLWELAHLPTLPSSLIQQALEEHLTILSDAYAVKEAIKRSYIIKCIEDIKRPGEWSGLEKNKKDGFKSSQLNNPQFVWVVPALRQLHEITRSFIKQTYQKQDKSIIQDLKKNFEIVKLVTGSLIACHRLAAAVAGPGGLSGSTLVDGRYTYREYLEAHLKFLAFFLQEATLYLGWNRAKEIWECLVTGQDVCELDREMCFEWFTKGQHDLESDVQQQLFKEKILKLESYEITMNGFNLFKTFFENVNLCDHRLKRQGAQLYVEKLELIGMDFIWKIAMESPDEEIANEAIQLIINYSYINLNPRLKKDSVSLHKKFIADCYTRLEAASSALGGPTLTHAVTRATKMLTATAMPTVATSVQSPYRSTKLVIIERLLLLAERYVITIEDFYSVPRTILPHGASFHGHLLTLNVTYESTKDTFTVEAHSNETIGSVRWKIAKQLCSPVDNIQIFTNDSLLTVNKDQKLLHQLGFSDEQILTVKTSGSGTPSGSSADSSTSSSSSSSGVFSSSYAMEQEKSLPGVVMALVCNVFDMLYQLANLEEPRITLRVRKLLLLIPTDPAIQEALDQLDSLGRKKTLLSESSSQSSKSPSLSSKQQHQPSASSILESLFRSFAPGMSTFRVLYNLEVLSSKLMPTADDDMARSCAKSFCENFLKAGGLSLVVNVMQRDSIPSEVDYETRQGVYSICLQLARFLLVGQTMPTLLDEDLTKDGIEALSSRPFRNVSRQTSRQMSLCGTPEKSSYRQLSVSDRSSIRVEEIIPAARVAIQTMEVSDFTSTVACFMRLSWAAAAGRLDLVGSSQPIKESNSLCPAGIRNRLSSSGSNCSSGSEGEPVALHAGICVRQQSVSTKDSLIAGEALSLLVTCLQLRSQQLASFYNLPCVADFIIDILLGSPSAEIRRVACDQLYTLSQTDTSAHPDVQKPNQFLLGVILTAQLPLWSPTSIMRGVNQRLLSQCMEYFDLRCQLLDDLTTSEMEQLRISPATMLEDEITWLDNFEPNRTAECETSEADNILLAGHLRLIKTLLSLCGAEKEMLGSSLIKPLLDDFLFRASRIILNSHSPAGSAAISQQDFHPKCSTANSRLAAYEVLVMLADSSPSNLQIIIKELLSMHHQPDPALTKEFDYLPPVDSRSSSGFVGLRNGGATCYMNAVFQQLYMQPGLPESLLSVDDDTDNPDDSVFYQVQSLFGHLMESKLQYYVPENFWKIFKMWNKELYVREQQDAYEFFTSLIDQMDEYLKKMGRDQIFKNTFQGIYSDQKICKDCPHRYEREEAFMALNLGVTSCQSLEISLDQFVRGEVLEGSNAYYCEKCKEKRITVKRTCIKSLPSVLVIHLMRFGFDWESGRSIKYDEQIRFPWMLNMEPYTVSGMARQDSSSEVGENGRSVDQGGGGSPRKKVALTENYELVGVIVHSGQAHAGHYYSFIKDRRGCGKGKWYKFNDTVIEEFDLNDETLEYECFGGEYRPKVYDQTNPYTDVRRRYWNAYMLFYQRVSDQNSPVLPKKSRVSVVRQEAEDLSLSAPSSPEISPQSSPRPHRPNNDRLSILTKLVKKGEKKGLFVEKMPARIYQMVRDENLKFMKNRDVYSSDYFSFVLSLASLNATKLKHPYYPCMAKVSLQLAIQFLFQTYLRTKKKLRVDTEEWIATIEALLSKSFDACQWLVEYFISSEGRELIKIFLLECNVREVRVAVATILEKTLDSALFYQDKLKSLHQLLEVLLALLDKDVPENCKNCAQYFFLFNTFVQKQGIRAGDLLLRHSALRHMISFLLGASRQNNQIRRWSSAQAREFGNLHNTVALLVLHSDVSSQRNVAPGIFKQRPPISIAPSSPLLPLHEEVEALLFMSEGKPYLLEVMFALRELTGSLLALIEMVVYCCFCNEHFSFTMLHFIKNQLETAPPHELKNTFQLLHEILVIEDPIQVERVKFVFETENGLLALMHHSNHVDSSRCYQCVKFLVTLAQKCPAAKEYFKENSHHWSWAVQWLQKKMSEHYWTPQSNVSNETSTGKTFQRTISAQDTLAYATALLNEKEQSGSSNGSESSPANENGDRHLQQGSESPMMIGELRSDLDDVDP

CCN(C(=O)CCl)C1CCS(=O)(=O)C1 (stereo not given)
inactive: [1] 0.00457 | [2] -0.0368 | [3] 0.0946 | [4] -0.0672 | [5] -0.106
